Laboratory results from PubChem BioAssay (NCATS).
Inconclusive results are not listed. Active and inactive are the calls of the source. Unless noted, calls come from the whole dose curve; as a rule, active = well fitted curve in the direction sought with a large enough effect; inconclusive = small, poorly fitted or top-dose-only effect, or another doubt; inactive = no such curve, though single readings can be large; an effect the other way counts as inactive or inconclusive.

Key:
[1] = biological target: Guanine nucleotide-binding protein G(i) subunit alpha-1 (Homo sapiens) (UniProt P63096); test: qHTS Assay for Inhibitors of RGS12 GoLoco Motif Activity (Green Fluorophore) (AID 879);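 note: 0% = labeled peptide with Gαi1 and full inhibition = labeled peptide alone without protein; negative values mean loss of peptide binding seen as reduced polarization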
How it was run: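 Fluorescence polarization assay: 50 nM Gαi1 with 10 nM FITC-labeled RGS12 GoLoco peptide in 10 mM Tris pH 7.5, 150 mM NaCl, 0.1 mM GDP, 0.05% NP40, 10 min at room temperature with compound.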

[2] = biological target: Cytochrome P450 3A4 (Homo sapiens) (UniProt P08684); test: qHTS Assay for Inhibitors and Substrates of Cytochrome P450 3A4 (AID 884); note: % is set by controls: 0 for no effect and ±100 for the full control effect; nearly all actives have a fitted effect of over 50% in size
How it was run: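 20 nM human CYP3A4 with 25 uM Luciferin-PPXE (at KM) in 200 mM KPO4, preincubated 10 min with compound; NADPH regeneration started a 60 min RT reaction. Luciferin detected by luminescence, normalized to 57 uM ketoconazole as full inhibition.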

[3] = biological target: Cytochrome P450 2C19 (Homo sapiens) (UniProt P33261); test: qHTS Assay for Inhibitors and Substrates of Cytochrome P450 2C19 (AID 899); note: % is set by controls: 0 for no effect and ±100 for the full control effect; nearly all actives have a fitted effect of over 60% in size
How it was run: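 Luminescent read-out of luciferin formed from Luciferin-H EGE (10uM, equal to KM). Enzyme 5nM in 50mM KPO4; compound added, 10 min at 37C, then NADPH regenerating system for 60 min at 37C. Full inhibition defined by 57uM ketoconazole.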

[4] = Confirmation and Secondary Assay for Modulators of Hemoglobin Beta Chain Splicing at IVS2 654 locus (AID 910);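 note: HeLa cells stably carrying EGFP split by mutant beta-globin IVS2-654 intron; % of control where 0% means no effect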
How it was run: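 HeLa cells stably expressing EGFP interrupted by β-globin IVS2-654 intron, seeded overnight in Opti-MEM/2% FCS, then treated 2 days at 37 °C. Restored splicing read as total peak GFP intensity per well by laser scanning cytometry (488 nm excitation, 500–520 nm emission); 500 nM antisense PNA as control.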

[5] = qHTS Assay for Identification of Small Molecule Agonists for Thrombopoietin (TPO) Signaling Pathway (AID 917); note: % is set by controls: 0 for no effect and ±100 for the full control effect
How it was run: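 Murine Ba/F3 cells expressing human TPO receptor and GPIIb-promoter luciferase, IL-3-starved overnight, given compound plus TPO at 26 pM (EC50). After 24 h at 37 C, 5% CO2, luminescence read.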

[6] = Confirmation and Secondary Assay for Modulators of Hemoglobin Beta Chain Splicing at IVS2 705 locus (AID 930);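 note: HeLa cells stably expressing the EGFP-705 splicing reporter; GFP fluorescence per well restored by corrected splicing of the IVS2-705 intron in EGFP; % of control where 0% means no effect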
How it was run: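 Fluorescence gain (488 nm laser, 500-520 nm PMT) reflects restored correct splicing of a mutant IVS2-705 intron inside EGFP in stably transfected HeLa cells after 2-day compound treatment.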

[7] = biological target: Muscarinic acetylcholine receptor M1 (Rattus norvegicus) (UniProt P08482); test: qHTS Assay for Antagonists of Acetylcholine Muscarinic M1 Receptor: Kinetic Measurement of Intracellular Calcium Response (AID 943); note: nearly all actives have a fitted effect of over 75% in size
How it was run: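 CHO cells expressing rat M1 receptor, Fluo-4 loaded, preincubated 10 min with compound, then stimulated with EC80 carbachol (100 nM final). Kinetic calcium fluorescence over 4 min; response taken as peak over basal signal.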

[8] = biological target: Muscarinic acetylcholine receptor M1 (Rattus norvegicus) (UniProt P08482); test: qHTS Assay for Antagonists of Acetylcholine Muscarinic M1 Receptor: Measurement of IP-One Response (AID 944); note: nearly all actives have a fitted effect of over 75% in size; note: potency is the fitted concentration of half-maximal effect
How it was run: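 CHO cells stably expressing rat M1, pretreated 10 min with compound, then stimulated 30 min with carbachol at EC80 (200 nM) in LiCl-containing buffer pH 7.4; IP1 accumulation read by HTRF competition (665/620 nm).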

[9] = biological target: Pyruvate kinase (Leishmania mexicana) (UniProt Q27686); test: qHTS Validation Assay for Inhibitors of Leishmania Mexicana Pyruvate Kinase (AID 945);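 note: 0% = DMSO only neutral control wells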
How it was run: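 Compounds are tested as eight-point concentration series. Reactions contain 0.2 nM LmPYK E451W, 0.5 mM PEP, 0.1 mM ADP, 7 mM MgCl2 and 50 mM KCl at pH 7.2, run 1 h at room temperature, then read by PKLight luminescence.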

[10] = Cellular Toxicity (caspase-3) H-4-II-E (AID 663); settings: H-4-II-E rat hepatoma, scaled: DMSO 0%, 100 µM tamoxifen 100%; at 92.2 µM (top of the series);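 note: cells exposed to compound for 16 hr before readout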
How it was run: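 Rat hepatoma H-4-II-E cells (1500/well) plated 5 hr, then exposed to compound titrations for 16 hr at 37 °C. Caspase-Glo 3/7 luminescence read after 20 min at RT; data normalized to DMSO and 100 uM tamoxifen, AC50 from Hill fits.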

[11] = Cellular Toxicity (caspase-3) Hek293 (AID 664);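 note: cells exposed to compound for 16 h at 37 °C before readout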
How it was run: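 HEK293 cells in complete medium treated 16 h at 37 °C, then Caspase-Glo 3/7 luminescence read after 20 min at room temperature. Normalized to DMSO and 100 uM tamoxifen; AC50 from Hill fit of concentration-response.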

[12] = Cellular Toxicity (caspase-3) NIH 3T3 (AID 666);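 note: caspase signal read after 16 h compound exposure; 0% = DMSO basal and 100% = 100 µM tamoxifen stimulation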
How it was run: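 Mouse NIH 3T3 fibroblasts (1000/well) treated 16 h at 37 C; caspase-3/7 activity measured by Caspase-Glo 3/7 luminescence after 20 min. Normalized to DMSO and 100 uM tamoxifen; AC50 from Hill fits.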

[13] = Cellular Toxicity (caspase-3) Renal Proximal Tubule (AID 667);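 note: cells exposed to compound for 16 hours at 37 °C before detection; 0% = DMSO basal and 100% = 10 µM staurosporine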
How it was run: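 Freshly isolated primary rat kidney proximal tubule cells, 1000/well, treated 16 hr at 37 °C, then Caspase-Glo 3/7 luminescence after 1 hr. Normalized to DMSO and 10 uM staurosporine; AC50 from Hill fit.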

[14] = Cell Viability - LYMP2-001 (AID 921);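 note: 0% = DMSO only and full inhibition = tetraoctylammonium bromide control wells; nearly all actives have a fitted effect of over 70% in size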
How it was run: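 Human lymphoblastoid LYMP2-001 cells, 2500 per well, in complete medium, treated 24 h at 37 C. Viability from cellular ATP by CellTiter-Glo luminescence; AC50 from Hill-equation fits of qHTS concentration-response.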

[15] = biological target: Cytochrome P450 3A4 (Homo sapiens) (UniProt P08684); test: qHTS Assay for Activators of Cytochrome P450 3A4 (AID 885); note: nearly all actives have a fitted effect of over 65% in size
How it was run: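 Steps: enzyme/substrate mix dispensed; compound added, 10 min RT; NADPH regeneration solution added, 60 min RT; luciferin detection buffer stops reaction; 20 min later luminescence measured.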

[16] = qHTS Assay for Identification of Small Molecule Antagonists for NFkB Signaling Pathway (AID 895; active = well fitted inhibition curve with a large enough effect in the signal ratio, with a control signal flat, not every such curve was filed as active; the % refers to the signal ratio; note: potency is the fitted concentration of half-maximal effect)
How it was run: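 ME-180 NFkB-bla cells (beta-lactamase under NFkB response element), plated overnight, treated with compound then 10 pM TNF alpha (about EC50) for 5 hrs at 37 C. LiveBLAzer FRET read at 460/530 nm emission, 405 nm excitation.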

[17] = biological target: Cytochrome P450 2C9 (Homo sapiens) (UniProt P11712); test: qHTS Assay for Inhibitors and Substrates of Cytochrome P450 2C9 (AID 883); note: % is set by controls: 0 for no effect and ±100 for the full control effect; nearly all actives have a fitted effect of over 60% in size
How it was run: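 10nM CYP2C9 + 100uM Luciferin-H (=KM), 25mM KPO4; cpd 10 min 37C; NADPH regen, 60 min 37C; stop/detect with P450 Glo-Buffer 20 min; luminescence. Norm. to 57uM sulphaphenazole as full inhibition.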

[18] = qHTS Assay for Identification of Small Molecule Antagonists for Thrombopoietin (TPO) Signaling Pathway (AID 918); settings: TPO-dependent cell signaling reporter, antagonist mode; note: potency is the fitted concentration of half-maximal effect; nearly all actives have a fitted effect of over 60% in size
How it was run: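 Murine Ba/F3 cells expressing human TPO receptor and a Glycoprotein IIb promoter-luciferase reporter, IL-3-starved overnight, treated with compound plus TPO at EC50 (26 pM final). After 24 h at 37 C, luminescence read to detect inhibitors.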

Chain of Cytochrome P450 3A4 (Homo sapiens) (P08684 whole entry, looked up): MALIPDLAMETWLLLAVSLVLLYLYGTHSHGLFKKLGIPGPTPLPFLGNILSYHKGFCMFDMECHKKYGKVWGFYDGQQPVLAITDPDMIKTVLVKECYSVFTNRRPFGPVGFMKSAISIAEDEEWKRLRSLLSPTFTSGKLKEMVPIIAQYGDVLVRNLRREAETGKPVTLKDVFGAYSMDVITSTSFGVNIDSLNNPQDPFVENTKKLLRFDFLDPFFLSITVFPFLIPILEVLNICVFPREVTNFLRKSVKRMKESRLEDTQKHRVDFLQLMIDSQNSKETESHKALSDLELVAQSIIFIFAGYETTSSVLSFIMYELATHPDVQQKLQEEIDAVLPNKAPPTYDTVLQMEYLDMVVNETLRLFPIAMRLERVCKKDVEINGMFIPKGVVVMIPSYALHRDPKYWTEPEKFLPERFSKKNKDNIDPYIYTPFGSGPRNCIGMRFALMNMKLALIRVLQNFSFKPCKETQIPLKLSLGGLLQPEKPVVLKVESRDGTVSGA
Chain of Pyruvate kinase (Leishmania mexicana) (Q27686 2-499 E452W): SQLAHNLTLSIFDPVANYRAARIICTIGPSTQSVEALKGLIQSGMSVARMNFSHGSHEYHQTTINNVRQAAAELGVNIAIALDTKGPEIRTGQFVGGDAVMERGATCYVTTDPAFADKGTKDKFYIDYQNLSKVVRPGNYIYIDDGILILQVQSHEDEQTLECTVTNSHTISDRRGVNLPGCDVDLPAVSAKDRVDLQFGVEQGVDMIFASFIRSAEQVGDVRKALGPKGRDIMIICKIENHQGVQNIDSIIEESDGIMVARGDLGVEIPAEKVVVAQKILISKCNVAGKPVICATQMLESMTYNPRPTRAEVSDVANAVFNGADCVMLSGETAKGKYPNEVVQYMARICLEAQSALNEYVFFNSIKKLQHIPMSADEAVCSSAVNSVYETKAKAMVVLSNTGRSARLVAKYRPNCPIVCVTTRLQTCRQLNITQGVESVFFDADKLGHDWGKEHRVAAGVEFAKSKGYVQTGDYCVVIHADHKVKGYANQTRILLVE
Chain of Guanine nucleotide-binding protein G(i) subunit alpha-1 (Homo sapiens) (P63096 whole entry, looked up): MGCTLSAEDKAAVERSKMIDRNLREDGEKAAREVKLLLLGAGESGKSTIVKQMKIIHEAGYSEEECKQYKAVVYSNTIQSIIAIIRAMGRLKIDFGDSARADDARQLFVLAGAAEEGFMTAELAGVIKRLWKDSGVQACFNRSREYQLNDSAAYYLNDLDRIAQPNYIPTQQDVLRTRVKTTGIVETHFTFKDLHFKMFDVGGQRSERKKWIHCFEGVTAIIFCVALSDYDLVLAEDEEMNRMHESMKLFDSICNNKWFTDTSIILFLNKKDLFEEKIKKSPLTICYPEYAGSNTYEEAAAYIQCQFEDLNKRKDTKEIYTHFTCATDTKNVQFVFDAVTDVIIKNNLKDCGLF
Chain of Muscarinic acetylcholine receptor M1 (Rattus norvegicus) (P08482 whole entry, looked up): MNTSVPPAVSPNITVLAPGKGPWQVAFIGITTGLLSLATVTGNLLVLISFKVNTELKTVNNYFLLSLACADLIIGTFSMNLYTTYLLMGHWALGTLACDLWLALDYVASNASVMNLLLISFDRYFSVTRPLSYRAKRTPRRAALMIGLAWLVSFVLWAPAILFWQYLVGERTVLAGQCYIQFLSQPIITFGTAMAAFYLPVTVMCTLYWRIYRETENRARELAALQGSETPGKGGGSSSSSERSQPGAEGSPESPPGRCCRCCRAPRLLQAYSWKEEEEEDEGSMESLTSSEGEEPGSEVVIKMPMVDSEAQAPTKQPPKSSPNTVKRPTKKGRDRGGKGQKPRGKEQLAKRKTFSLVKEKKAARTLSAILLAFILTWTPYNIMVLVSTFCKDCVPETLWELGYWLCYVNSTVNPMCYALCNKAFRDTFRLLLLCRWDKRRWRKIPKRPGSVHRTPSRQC
Chain of Cytochrome P450 2C9 (Homo sapiens) (P11712 whole entry, looked up): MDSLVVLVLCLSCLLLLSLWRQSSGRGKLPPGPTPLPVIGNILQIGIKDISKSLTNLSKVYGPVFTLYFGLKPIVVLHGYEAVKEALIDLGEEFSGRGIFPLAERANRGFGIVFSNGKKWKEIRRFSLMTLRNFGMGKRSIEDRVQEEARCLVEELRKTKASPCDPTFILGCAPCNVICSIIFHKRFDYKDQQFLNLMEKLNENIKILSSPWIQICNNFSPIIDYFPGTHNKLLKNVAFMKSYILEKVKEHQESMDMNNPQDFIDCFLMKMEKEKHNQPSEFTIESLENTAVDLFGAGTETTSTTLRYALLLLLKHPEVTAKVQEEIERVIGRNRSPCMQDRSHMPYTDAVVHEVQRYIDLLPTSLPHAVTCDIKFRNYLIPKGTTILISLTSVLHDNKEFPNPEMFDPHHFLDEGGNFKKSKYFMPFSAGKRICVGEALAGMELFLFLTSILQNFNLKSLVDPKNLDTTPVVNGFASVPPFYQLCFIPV
Chain of Cytochrome P450 2C19 (Homo sapiens) (P33261 whole entry, looked up): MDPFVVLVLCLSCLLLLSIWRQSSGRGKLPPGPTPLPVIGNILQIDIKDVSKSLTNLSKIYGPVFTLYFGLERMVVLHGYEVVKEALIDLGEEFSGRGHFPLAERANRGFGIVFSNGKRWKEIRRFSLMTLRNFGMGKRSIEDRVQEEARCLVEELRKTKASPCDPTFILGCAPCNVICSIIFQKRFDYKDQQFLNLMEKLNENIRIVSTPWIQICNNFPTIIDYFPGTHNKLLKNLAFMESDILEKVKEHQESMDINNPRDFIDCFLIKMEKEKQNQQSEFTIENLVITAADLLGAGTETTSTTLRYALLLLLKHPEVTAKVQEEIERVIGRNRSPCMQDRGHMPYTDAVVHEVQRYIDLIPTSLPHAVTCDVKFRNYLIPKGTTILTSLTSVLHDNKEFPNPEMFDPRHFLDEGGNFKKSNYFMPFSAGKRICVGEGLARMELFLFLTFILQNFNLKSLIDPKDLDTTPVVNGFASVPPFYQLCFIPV

COc1ccccc1N1CCNCC1
inactive: outcome [1] | Potency [2] | Potency [3] | outcome [4] | outcome [5] | outcome [6] | Potency [7] | Potency [8] | outcome [9]

Oc1ccccc1-c1ccccc1
inactive: caspase-3 activation [10] -0.124% | outcome [11] | outcome [12] | outcome [13] | Potency [2] | Potency [14]

NN=C(N)N
inactive: outcome [1] | outcome [15] | outcome [4] | outcome [5] | outcome [6] | Potency [7] | Potency [8] | outcome [9]

Cc1ccc(S(=O)(=O)N[C@@H](CCCCN)C(=O)CCl)cc1
inactive: outcome [1] | outcome [5] | Potency [7] | outcome [9]
active: Potency [16] 11.2 µM

Oc1ccc(Cl)cc1Cc1ccccc1
inactive: caspase-3 activation [10] 2.16% | outcome [11] | outcome [12] | outcome [13] | Potency [14]

O=c1[nH]c2ccccc2n1CCCN1CCC(n2c(=O)[nH]c3cc(Cl)ccc32)CC1
inactive: outcome [1] | outcome [4] | outcome [5] | outcome [6] | outcome [9]
active: Potency [8] 14.1 µM

Cc1cccc(C)c1NC1=NCCCS1
inactive: outcome [1] | outcome [4] | outcome [5] | outcome [6] | outcome [9]

O=c1[nH]c2ccccc2n1C1CCN(CCCC(c2ccc(F)cc2)c2ccc(F)cc2)CC1
inactive: outcome [1] | Potency [17] | Potency [2] | outcome [4] | outcome [6] | outcome [9]
active: Potency [18] 10 µM

c1ccc2c(c1)Nc1ccccc1S2
inactive: caspase-3 activation [10] -0.251% | outcome [11] | outcome [12] | outcome [13] | Potency [14]

Clc1ccc(COC(Cn2ccnc2)c2ccc(Cl)cc2Cl)cc1 (stereo unspecified)
inactive: outcome [12] | outcome [13] | outcome [15] | outcome [4] | outcome [6]

CCCN1CCC[C@@H]2Cc3nc(N)ncc3C[C@H]21
inactive: outcome [1] | Potency [16] | outcome [5] | Potency [8] | outcome [9]
